KB-V1 cytotox – KB-V1 MDR subline cytotoxicity | KB-V1 MDR cells viability, CellTiter-Glo, 72 h | Potency, µM (series often up to 46.1 µM), usual class: cytotoxic | 400,000 compounds, 3.4% hits | AID 1347076; note: % is set by controls: 0 for no effect and ±100 for the full control effect; nearly all actives have a fitted effect of over 60% in size
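qHTS viability screen in drug-selected KB-V1 MDR cells: 72 h compound treatment at 37 degrees C, ATP luminescence end point.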
MCF10A rerep – inducers of DNA re-replication in MCF 10A breast cells | MCF 10A DNA re-replication, Hoechst nuclear intensity, 48 h | Potency, µM (highest dose often 46.1 µM), inactives show at the highest dose activity, positive = re-replication, most hits filed as activators | 350,000 compounds, 2.9% hits | AID 624296; note: % of control where 0% means no effect; nearly all actives have a fitted effect of over 50% in size
ELG1 DNA repair – ELG1-dependent DNA repair inhibition; HEK293T ELG1-luciferase reporter, luminescence, 16 h; DNA damage induced by 5-fluorouridine; Potency, µM (top dose mostly 46.1 µM), without a hit: at the top dose activity change, negative = inhibition, usual class: inhibitors; 330,000 compounds, 2.3% hits; AID 504467; note: % is set by controls: 0 for no effect and ±100 for the full control effect; nearly all actives have a fitted effect of over 55% in size
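In this reporter screen, reduction of luminescence relative to DMSO vehicle indicated activity. Compounds and 5-fluorouridine were added together to 2,000 cells per well, incubated for 16 hr at 37 °C, then developed with ONE-Glo.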
SW480 rerep – DNA re-replication induction in SW480 cells | SW480 DNA re-replication, Hoechst DNA content imaging, 48 h | Potency, µM (top dose mostly 46.1 µM), inactives show at the top dose re-replication activation, most hits filed as activators | 340,000 compounds, 1.8% hits | AID 624297; note: % of control where 0% means no effect; nearly all actives have a fitted effect of over 55% in size
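Compounds, transferred as 23 nL by pin tool, were incubated with cells for 48 hr; DNA content per nucleus was then quantified by Hoechst staining and fluorescence plate imaging.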
KB-3-1 tox – kills parental KB-3-1 adenocarcinoma cells | KB-3-1 viability, CellTiter-Glo ATP luminescence, 72 h | Potency, µM (titrated, usually from 46.1 µM), actives largely listed as cytotoxic | 400,000 compounds, 1.4% hits | AID 1347075; note: % is set by controls: 0 for no effect and ±100 for the full control effect; nearly all actives have a fitted effect of over 60% in size
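Cytotoxicity measured as CellTiter-Glo luminescence after 72 h at 37 C. Compound titrations were pinned onto drug-naive KB-3-1 parental adenocarcinoma cells grown in DMEM with 10% FBS, and normalized data fitted to concentration-response curves.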
* hit, by the source's call; [ ] = remark or other dose. A selection: hits, their analogues and other compounds. The true share with any hit is near 8.1%. Calls come from the whole dose curve; as a rule, active = well fitted curve in the direction sought with a large enough effect; inconclusive = small, poorly fitted or top-dose-only effect, or another doubt; inactive = no such curve, though single readings can be large; an effect the other way counts as inactive or inconclusive. Potency is the fitted concentration of half-maximal effect.

For Cn1c(CS(=O)Cc2c(Cl)cccc2Cl)nnc1SCc1c(Cl)cccc1Cl (stereo unspecified) the results were KB-V1 cytotox 5.8µM*, MCF10A rerep 22.0%, ELG1 DNA repair inconclusive, SW480 rerep 5.9% and KB-3-1 tox inactive.
`O=C(C1CCCN(S(=O)(=O)c2cccc3nonc23)C1)N1CCN(c2cccc(Cl)c2)CC1` (stereo unspecified) gave KB-V1 cytotox inconclusive, MCF10A rerep inconclusive, ELG1 DNA repair inconclusive, SW480 rerep 16.3% and KB-3-1 tox inactive.
For CC(C)C(NS(=O)(=O)c1cccs1)C(=O)NCc1ccccc1Cl (stereo unspecified) the results were KB-V1 cytotox inactive, MCF10A rerep inconclusive, ELG1 DNA repair 8.5%, SW480 rerep 8.8% and KB-3-1 tox inactive.
O=C(CN1CCC(n2nnc3cc(F)ccc32)CC1)NCc1ccco1 was read as KB-V1 cytotox inactive, MCF10A rerep 2.8%, ELG1 DNA repair -16.1%, SW480 rerep 0.7% and KB-3-1 tox inactive.
Cc1ccc(NC(=O)CC2SCCNC2=O)cc1Cl (stereo unspecified) was read as KB-V1 cytotox inactive, MCF10A rerep -0.5%, ELG1 DNA repair inconclusive, SW480 rerep -2.1% and KB-3-1 tox inactive.
Screening CNc1nc(N)c([N+](=O)[O-])c(Nc2cccc(F)c2)n1 returned KB-V1 cytotox inactive, MCF10A rerep -0.5%, ELG1 DNA repair inconclusive, SW480 rerep 18.4µM* and KB-3-1 tox inactive.
COc1ccc(NC(=O)c2cccc3c2C(=O)c2ccc(-c4ccc(F)cc4OCc4ccccc4)cc2S3(=O)=O)cc1 was read as KB-V1 cytotox inactive, MCF10A rerep inconclusive, ELG1 DNA repair 4.8%, SW480 rerep inconclusive and KB-3-1 tox inactive.
`CN(Cc1ccccc1)c1nc2c(c(=O)[nH]c(=O)n2C)n1CCCSc1ncccn1` gave KB-V1 cytotox 2.59µM*, MCF10A rerep 17.6%, ELG1 DNA repair inconclusive, SW480 rerep 0.6% and KB-3-1 tox inconclusive.
For COc1ccc(-c2nn(CC(=O)NCCc3ccccc3)c(=S)n2C)cc1 the results were KB-V1 cytotox 16.4µM*, MCF10A rerep 14.9%, ELG1 DNA repair -21.0%, SW480 rerep -3.7% and KB-3-1 tox inconclusive.
`O=C(Nc1ccccc1Cl)N1CCN(c2ccccn2)CC1` gave KB-V1 cytotox 16.4µM*, MCF10A rerep -1.0%, ELG1 DNA repair 6.2%, SW480 rerep -18.5% and KB-3-1 tox inconclusive.
CCn1cnc2cc(NCc3ccncc3)ccc21 was read as KB-V1 cytotox inactive, MCF10A rerep 14.6µM*, ELG1 DNA repair 2.9%, SW480 rerep -6.0% and KB-3-1 tox inactive.
CSCCC(NS(=O)(=O)c1ccc2c(c1)OCCO2)C(=O)N(C)Cc1ccc(C)cc1 (stereo unspecified) was read as KB-V1 cytotox inconclusive, MCF10A rerep inconclusive, ELG1 DNA repair -21.9%, SW480 rerep 17.7% and KB-3-1 tox inactive.
Screening COc1ccc(N2CCN(CC(=O)Nc3sccc3C#N)CC2)cc1 returned KB-V1 cytotox 16.4µM*, MCF10A rerep inconclusive, ELG1 DNA repair inconclusive, SW480 rerep 9.2% and KB-3-1 tox inactive.
Screening CSCCC(NC(=O)c1ccccc1Cl)C(=O)NNC(=O)c1csc(N2CCOCC2)n1 (stereo unspecified) returned KB-V1 cytotox inactive, MCF10A rerep 1.6%, ELG1 DNA repair 1.4%, SW480 rerep -1.6% and KB-3-1 tox inactive.
For COC(=O)c1sc(NC(=O)C2CCCO2)c(C(=O)OC)c1C (stereo unspecified) the results were KB-V1 cytotox inactive, MCF10A rerep 1.6%, ELG1 DNA repair inconclusive, SW480 rerep -3.8% and KB-3-1 tox inactive.
For O=[N+]([O-])c1ccc(N2CCN(S(=O)(=O)c3ccccc3)CC2)cc1 the results were KB-V1 cytotox 4.61µM*, MCF10A rerep inconclusive, ELG1 DNA repair inconclusive, SW480 rerep -1.2% and KB-3-1 tox inconclusive.
Screening Cc1cc(C)n(-c2nnc(N3CCN(c4ccc(F)cc4)CC3)nn2)n1 returned KB-V1 cytotox inactive, MCF10A rerep -16.9%, ELG1 DNA repair -3.7%, SW480 rerep -0.3% and KB-3-1 tox inactive.
COc1ccc(C(NC(C)=O)c2ccc3cccnc3c2O)cc1OC (stereo unspecified) was read as KB-V1 cytotox inactive and KB-3-1 tox inconclusive.
Screening Nc1ncnc2c1ncn2[C@@H]1O[C@H](CO)[C@@H](O)[C@H]1O returned KB-V1 cytotox inactive, MCF10A rerep -3.8%, ELG1 DNA repair 15.2%, SW480 rerep 8.3% and KB-3-1 tox inactive.
